Assay results as given in ChEMBL document CHEMBL1961873, “Compounds: GSK PKIS; Assays: Nanosyn kinase panel” (2012).

Columns and labels:
[1] = biological target: Dual specificity protein kinase CLK3 (Homo sapiens) (UniProt P49761); conditions: at 1 µM;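 note: each value is the mean inhibition of CLK3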
[2] = biological target: Dual specificity tyrosine-phosphorylation-regulated kinase 1A (Homo sapiens) (UniProt Q13627); conditions: at 0.1 µM
[3] = biological target: Dual specificity tyrosine-phosphorylation-regulated kinase 1A (Homo sapiens) (UniProt Q13627); conditions: at 1 µM
[4] = biological target: Dual specificity tyrosine-phosphorylation-regulated kinase 1B (Homo sapiens) (UniProt Q9Y463); conditions: at 0.1 µM
Sequence of Dual specificity tyrosine-phosphorylation-regulated kinase 1B (Homo sapiens) (Q9Y463 whole entry, looked up): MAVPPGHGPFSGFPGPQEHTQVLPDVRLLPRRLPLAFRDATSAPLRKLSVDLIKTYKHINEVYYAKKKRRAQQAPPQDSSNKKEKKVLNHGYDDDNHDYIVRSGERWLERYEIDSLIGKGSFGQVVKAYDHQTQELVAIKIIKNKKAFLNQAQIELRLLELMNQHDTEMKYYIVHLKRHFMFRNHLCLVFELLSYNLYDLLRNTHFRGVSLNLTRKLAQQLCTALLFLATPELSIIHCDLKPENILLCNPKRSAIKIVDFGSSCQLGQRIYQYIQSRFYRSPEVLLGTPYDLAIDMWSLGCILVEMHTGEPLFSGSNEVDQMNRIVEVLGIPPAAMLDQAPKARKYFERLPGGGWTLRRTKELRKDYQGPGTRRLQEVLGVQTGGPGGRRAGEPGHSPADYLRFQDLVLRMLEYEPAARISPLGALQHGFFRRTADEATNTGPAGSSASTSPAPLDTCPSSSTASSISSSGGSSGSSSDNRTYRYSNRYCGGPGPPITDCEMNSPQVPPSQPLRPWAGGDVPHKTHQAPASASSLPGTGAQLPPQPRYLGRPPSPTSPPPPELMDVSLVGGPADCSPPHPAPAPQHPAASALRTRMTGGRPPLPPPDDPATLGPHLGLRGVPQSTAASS

[5] = biological target: Dual specificity tyrosine-phosphorylation-regulated kinase 1B (Homo sapiens) (UniProt Q9Y463); conditions: at 1 µM
[6] = biological target: T1, Dual specificity tyrosine-phosphorylation-regulated kinase 2 (Homo sapiens) (UniProt Q92630); conditions: at 0.1 µM
T1 sequence (whole entry): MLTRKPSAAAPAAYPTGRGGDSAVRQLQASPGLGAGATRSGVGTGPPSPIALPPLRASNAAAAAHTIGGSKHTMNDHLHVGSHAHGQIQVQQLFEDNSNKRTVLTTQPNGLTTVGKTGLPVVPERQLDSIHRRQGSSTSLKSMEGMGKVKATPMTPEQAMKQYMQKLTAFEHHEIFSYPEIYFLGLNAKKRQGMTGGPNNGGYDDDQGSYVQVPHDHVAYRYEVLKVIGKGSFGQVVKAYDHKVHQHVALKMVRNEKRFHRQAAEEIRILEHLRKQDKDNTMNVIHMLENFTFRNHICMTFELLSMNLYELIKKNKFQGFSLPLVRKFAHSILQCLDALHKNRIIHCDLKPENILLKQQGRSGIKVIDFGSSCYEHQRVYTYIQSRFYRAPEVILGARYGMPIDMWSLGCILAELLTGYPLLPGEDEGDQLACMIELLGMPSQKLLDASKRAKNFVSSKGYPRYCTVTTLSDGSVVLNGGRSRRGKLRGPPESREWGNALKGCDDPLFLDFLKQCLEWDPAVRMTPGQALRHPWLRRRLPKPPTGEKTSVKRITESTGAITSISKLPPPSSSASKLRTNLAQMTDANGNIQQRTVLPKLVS

[7] = biological target: T1, Dual specificity tyrosine-phosphorylation-regulated kinase 2 (Homo sapiens); conditions: at 1 µM
[8] = biological target: Glycogen synthase kinase-3 alpha (Homo sapiens) (UniProt P49840); conditions: at 0.1 µM
Sequence of Glycogen synthase kinase-3 alpha (Homo sapiens) (P49840 2-483 limits assumed): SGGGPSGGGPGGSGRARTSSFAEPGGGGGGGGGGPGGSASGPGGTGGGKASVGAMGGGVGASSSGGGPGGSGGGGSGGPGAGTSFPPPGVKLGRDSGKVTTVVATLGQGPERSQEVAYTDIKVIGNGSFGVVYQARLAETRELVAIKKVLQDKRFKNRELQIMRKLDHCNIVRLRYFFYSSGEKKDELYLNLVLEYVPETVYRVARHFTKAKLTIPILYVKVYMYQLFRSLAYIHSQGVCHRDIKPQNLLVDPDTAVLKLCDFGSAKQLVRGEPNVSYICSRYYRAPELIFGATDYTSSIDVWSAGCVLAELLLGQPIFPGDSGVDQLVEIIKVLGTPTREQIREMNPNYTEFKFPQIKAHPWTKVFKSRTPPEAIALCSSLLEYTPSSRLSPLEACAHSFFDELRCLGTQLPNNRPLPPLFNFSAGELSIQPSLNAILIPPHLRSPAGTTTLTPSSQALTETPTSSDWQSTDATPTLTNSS

[9] = biological target: Glycogen synthase kinase-3 alpha (Homo sapiens) (UniProt P49840); conditions: at 1 µM
[10] = biological target: Glycogen synthase kinase-3 beta (Homo sapiens) (UniProt P49841); conditions: at 0.1 µM
Sequence of Glycogen synthase kinase-3 beta (Homo sapiens) (P49841 whole entry, looked up): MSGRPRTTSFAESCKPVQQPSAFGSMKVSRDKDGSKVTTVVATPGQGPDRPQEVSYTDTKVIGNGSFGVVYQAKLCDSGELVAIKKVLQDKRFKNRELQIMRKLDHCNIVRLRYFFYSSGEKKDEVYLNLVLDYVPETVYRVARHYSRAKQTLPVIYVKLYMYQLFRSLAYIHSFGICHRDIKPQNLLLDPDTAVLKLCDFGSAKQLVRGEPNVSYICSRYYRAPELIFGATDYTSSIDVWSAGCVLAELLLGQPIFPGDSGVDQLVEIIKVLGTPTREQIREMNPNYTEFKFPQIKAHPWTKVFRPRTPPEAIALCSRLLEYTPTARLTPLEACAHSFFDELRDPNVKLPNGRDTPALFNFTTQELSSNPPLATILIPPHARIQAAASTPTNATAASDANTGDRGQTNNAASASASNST

[11] = biological target: Glycogen synthase kinase-3 beta (Homo sapiens) (UniProt P49841); conditions: at 1 µM
[12] = biological target: Homeodomain-interacting protein kinase 1 (Homo sapiens) (UniProt Q86Z02); conditions: at 0.1 µM
Sequence of Homeodomain-interacting protein kinase 1 (Homo sapiens) (Q86Z02 whole entry, looked up): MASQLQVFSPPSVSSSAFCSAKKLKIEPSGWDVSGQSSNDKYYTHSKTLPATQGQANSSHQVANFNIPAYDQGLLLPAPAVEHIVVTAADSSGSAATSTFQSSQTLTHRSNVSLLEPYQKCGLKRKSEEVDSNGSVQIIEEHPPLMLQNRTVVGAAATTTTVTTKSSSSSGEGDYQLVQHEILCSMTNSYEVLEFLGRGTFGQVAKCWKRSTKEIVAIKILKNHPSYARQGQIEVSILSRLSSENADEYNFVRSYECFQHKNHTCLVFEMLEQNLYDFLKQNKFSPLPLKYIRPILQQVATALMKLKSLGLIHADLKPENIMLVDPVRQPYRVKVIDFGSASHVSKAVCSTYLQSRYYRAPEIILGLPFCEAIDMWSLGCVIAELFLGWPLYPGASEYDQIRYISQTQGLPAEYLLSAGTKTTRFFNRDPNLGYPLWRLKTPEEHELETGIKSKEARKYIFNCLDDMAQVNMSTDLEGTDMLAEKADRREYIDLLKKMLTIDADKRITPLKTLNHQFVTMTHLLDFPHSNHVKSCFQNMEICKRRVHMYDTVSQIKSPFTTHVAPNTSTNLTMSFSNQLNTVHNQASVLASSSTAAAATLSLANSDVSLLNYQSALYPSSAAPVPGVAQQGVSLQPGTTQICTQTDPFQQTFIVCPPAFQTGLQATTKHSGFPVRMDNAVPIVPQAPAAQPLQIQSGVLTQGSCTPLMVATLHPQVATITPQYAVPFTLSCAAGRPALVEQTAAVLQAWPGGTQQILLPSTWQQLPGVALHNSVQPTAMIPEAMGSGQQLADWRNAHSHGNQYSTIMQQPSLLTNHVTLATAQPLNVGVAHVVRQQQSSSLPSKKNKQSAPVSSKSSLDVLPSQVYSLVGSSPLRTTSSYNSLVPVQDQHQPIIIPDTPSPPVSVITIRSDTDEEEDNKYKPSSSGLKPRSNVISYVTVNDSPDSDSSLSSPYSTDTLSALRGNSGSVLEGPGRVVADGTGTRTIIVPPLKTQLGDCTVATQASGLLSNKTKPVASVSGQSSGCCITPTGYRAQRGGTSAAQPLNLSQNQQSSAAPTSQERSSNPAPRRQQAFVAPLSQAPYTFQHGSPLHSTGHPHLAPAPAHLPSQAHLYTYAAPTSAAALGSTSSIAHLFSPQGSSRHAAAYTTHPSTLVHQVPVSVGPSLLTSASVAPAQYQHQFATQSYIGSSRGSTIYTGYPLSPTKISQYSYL

[13] = biological target: Homeodomain-interacting protein kinase 1 (Homo sapiens) (UniProt Q86Z02); conditions: at 1 µM
[14] = biological target: T2, Homeodomain-interacting protein kinase 4 (Homo sapiens) (UniProt Q8NE63); conditions: at 0.1 µM
T2 sequence (whole entry): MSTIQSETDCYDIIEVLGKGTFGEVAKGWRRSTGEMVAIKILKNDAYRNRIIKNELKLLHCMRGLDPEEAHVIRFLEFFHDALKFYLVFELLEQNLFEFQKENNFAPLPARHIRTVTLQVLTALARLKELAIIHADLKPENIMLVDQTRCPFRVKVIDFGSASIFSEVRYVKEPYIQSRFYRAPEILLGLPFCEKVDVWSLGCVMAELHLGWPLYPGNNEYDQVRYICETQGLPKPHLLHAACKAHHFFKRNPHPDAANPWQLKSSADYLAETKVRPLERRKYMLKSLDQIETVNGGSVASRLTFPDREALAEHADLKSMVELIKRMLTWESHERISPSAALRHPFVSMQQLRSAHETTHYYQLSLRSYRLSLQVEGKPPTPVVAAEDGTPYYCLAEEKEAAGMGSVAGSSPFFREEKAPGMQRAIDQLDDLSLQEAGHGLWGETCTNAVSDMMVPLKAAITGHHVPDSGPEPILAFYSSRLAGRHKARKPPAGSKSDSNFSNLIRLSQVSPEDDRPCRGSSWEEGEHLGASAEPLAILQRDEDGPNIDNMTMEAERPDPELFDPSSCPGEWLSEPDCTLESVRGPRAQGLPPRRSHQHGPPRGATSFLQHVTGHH

[15] = biological target: T2, Homeodomain-interacting protein kinase 4 (Homo sapiens); conditions: at 1 µM
[16] = biological target: Mitogen-activated protein kinase 9 (Homo sapiens) (UniProt P45984); conditions: at 0.1 µM
Sequence of Mitogen-activated protein kinase 9 (Homo sapiens) (P45984 whole entry, looked up): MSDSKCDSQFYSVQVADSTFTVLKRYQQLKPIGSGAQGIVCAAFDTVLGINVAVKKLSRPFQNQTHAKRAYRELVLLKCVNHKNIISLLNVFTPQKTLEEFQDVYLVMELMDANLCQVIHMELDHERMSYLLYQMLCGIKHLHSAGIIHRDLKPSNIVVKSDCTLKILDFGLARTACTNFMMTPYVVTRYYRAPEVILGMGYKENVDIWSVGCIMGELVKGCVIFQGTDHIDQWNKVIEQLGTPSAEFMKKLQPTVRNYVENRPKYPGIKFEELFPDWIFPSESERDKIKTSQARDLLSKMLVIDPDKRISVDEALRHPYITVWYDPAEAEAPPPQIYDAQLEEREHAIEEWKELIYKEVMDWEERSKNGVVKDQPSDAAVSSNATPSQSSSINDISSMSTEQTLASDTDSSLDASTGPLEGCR

[17] = biological target: Mitogen-activated protein kinase 9 (Homo sapiens) (UniProt P45984); conditions: at 1 µM
[18] = biological target: Mitogen-activated protein kinase 1 (Homo sapiens) (UniProt P28482); conditions: at 0.1 µM
Sequence of Mitogen-activated protein kinase 1 (Homo sapiens) (P28482 whole entry): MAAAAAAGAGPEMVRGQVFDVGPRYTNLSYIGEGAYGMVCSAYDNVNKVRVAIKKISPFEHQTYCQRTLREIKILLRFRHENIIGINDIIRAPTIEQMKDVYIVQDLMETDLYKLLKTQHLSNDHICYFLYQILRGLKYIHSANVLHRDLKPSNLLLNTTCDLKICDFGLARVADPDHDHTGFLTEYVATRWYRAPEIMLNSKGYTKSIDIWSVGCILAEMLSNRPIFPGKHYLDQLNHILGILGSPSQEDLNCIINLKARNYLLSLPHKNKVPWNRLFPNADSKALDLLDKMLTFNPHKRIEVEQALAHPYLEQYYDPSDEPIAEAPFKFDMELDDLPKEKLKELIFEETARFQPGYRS

[19] = biological target: Mitogen-activated protein kinase 1 (Homo sapiens) (UniProt P28482); conditions: at 1 µM
[20] = biological target: Mitogen-activated protein kinase 3 (Homo sapiens) (UniProt P27361); conditions: at 0.1 µM;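 note: each value is a mean inhibition figure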
Sequence of Mitogen-activated protein kinase 3 (Homo sapiens) (P27361 whole entry): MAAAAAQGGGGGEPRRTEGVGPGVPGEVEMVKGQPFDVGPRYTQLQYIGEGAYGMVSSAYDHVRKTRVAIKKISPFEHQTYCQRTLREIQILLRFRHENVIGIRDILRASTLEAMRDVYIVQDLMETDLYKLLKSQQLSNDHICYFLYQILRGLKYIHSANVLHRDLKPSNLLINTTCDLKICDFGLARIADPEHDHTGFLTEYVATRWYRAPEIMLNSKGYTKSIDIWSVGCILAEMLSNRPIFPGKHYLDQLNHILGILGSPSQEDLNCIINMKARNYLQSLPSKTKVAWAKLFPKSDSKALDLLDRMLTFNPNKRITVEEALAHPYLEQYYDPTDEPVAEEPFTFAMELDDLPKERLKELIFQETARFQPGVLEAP

Sequence of Dual specificity protein kinase CLK3 (Homo sapiens) (P49761 whole entry, looked up): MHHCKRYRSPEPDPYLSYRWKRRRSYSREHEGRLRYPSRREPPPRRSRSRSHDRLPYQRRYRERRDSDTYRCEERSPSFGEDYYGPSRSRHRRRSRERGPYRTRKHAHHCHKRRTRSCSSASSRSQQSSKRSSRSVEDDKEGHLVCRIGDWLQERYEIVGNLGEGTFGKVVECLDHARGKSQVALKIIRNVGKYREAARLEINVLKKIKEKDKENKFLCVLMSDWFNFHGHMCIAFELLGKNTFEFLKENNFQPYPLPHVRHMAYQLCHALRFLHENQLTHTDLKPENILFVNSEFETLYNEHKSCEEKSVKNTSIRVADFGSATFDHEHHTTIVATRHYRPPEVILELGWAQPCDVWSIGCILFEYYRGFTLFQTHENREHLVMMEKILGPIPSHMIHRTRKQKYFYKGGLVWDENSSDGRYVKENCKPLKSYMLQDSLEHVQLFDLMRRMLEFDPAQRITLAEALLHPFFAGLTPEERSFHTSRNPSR

Row | Compound | inhibition [1] [%] | inhibition [2] [%] | inhibition [3] [%] | inhibition [4] [%] | inhibition [5] [%] | inhibition [6] [%] | inhibition [7] [%] | inhibition [8] [%] | inhibition [9] [%] | inhibition [10] [%] | inhibition [11] [%] | inhibition [12] [%] | inhibition [13] [%] | inhibition [14] [%] | inhibition [15] [%] | inhibition [16] [%] | inhibition [17] [%] | inhibition [18] [%] | inhibition [19] [%] | inhibition [20] [%]
1 | FC(F)(F)c1cccc(-c2nn3ncccc3c2-c2ccnc(Nc3ccc4c(c3)OCCO4)n2)c1 | 0.79 | 1.23 | 2.77 | 0.78 | 0.83 | 2.54 | 3.26 | 5.83 | 22.4 | 5.36 | 33.3 | -2.65 | 3.4 | -0.63 | 3.75 | 4.15 | 20.4 | 1.58 | 4.01 | 1.85
2 | COc1cc(N2CCN(C(C)C)CC2)ccc1Nc1nc(Nc2ccc(F)cc2C(N)=O)c2cc[nH]c2n1 | 13.2 | 45.2 | 86.5 | 49.1 | 76.6 | 5.36 | 36.4 | 3.88 | 5.19 | 2.71 | 7.27 | 33.9 | 73.7 | 44.8 | 75.1 | 65.5 | 89.1 | 2.91 | 15.3 | 2.87
3 | Cc1cccc2c1NC(=O)/C2=N\Nc1ccc(S(N)(=O)=O)cc1 | 3.84 | 1.06 | 5.61 | 0.89 | 1.16 | 2.62 | 3.24 | 3.97 | 8.42 | 3.71 | 7.38 | 1.24 | 4.95 | 2.16 | 1.3 | 1.94 | 4.49 | 2.25 | 0.43 | 2.41
4 | COc1ccc2c(-c3ccnc(Nc4cccc(OC(F)(F)F)c4)n3)cnn2n1 | 52.8 | 16 | 60.8 | 32.6 | 77.2 | 4.32 | 16 | 28.1 | 81.1 | 21.2 | 73.2 | 84.8 | 91.7 | 51.3 | 83 | 1.35 | 11.4 | 2.96 | 7.52 | 5.36
5 | Clc1ccc(-c2nn3ncccc3c2-c2ccnc(Nc3ccccc3)n2)cc1 | 2.2 | 2.68 | 5.74 | 1.65 | 3.34 | 1.34 | 0.66 | 1.79 | 12.2 | 2.61 | 26.2 | 1.35 | 3.25 | 0.5 | 2.83 | 16.6 | 73.4 | -0.11 | 1.18 | -0.01
6 | CNC(=O)c1cncc(/C=C/c2ccccc2Cl)c1 | 0.64 | -0.68 | 0.12 | -0.37 | 0.88 | 1.32 | 1.49 | 3.11 | 8.27 | 3.39 | 10 | 1.58 | 2.44 | 0.63 | 1.63 | -1.14 | -1.36 | 0.37 | -1.68 | 0.99
7 | O=C(Nc1n[nH]c2cc(-c3ccc(F)cc3)ccc12)C1CC1 | 1.03 | 3.64 | 11 | 1.08 | 7.73 | 2.57 | 2.75 | 3.8 | 14.7 | 2.61 | 14.9 | -2.89 | 2.09 | 0.01 | 1.78 | 2.97 | 3.68 | 1.79 | 4.65 | 1.72
8 | COC(=O)Nc1nc2ccc(Oc3ccc(NC(=O)Nc4cccc(Cl)c4)cc3)cc2[nH]1 | -1.09 | -1.75 | -2.75 | -1.02 | -0.33 | 1.12 | -2.41 | 3.91 | 3.54 | 2.92 | 4.55 | -1.97 | -0.94 | 2.35 | 14.8 | 1.98 | 5.76 | 1.02 | 1.55 | -0.95
9 | CN1CCC(n2cnc(-c3ccc(F)cc3)c2-c2ccnc(N)n2)CC1 | 1.25 | 1.69 | 6.19 | 0.68 | 2.08 | 2.29 | 12.5 | 1.36 | 7.39 | 1.11 | 8.08 | 3.64 | 24.8 | 1.91 | 16.7 | 2.6 | 11.3 | 0.3 | 2.71 | 3.88
10 | Cc1cccc(Nc2ncc(-c3ccccc3)o2)c1 | 0.79 | 1.29 | 4.26 | 0.51 | 2.16 | 3.21 | 5.94 | 4.32 | 12.3 | 3.23 | 12 | -1.62 | 9.25 | 1.22 | 8.11 | 5.28 | 7.95 | 3.91 | 5.08 | 5.66
11 | N#Cc1c(NC(=O)c2ccc(F)cc2)sc2c1CCCC2 | 0.61 | 0.28 | 3.62 | -0.66 | 1.05 | -0.13 | 0.26 | 0.69 | 2.28 | -0.51 | 3.45 | -1.95 | -1.66 | -1.19 | -0.61 | 2.17 | 2.49 | 0.39 | 1.25 | -1.04
12 | CCc1nn2ncccc2c1-c1ccnc(NC2CC2)n1 | 0.97 | 1.95 | 4.71 | 1.01 | 5.27 | 1.81 | 10.9 | 6.96 | 9.03 | 6.18 | 7.53 | -1.75 | 9.32 | 2.35 | 20.9 | 2.47 | 5.7 | 1.85 | 3.78 | -0.55
13 | COc1cc(/C=N/Nc2ncnc3[nH]ncc23)ccc1O | 13.2 | 12.5 | 45.1 | 6.29 | 31.6 | 7.46 | 44.8 | 9.63 | 41.7 | 7 | 24.5 | 9.37 | 39.4 | 5.91 | 23 | 1.89 | 5.5 | 3.68 | 4.72 | 2.18
14 | COc1cc2c(cc1Nc1nc(Nc3ccsc3C(N)=O)c3cc[nH]c3n1)N(C(=O)CN(C)C)CCC2(C)C | 4.74 | 4.97 | 15.5 | 1.64 | 10.2 | 4.55 | 6.57 | 7.63 | 21.1 | 5.85 | 17 | 0.05 | 7.66 | -0.16 | 6.13 | 7.73 | 13.9 | 4.87 | 12.2 | 3.02
